Source: PubChem
Most compounds without a hit are left out; they make up all but 14% or so of the library.
A350 fluor – compounds fluorescent in Alexa 350 spectral region; Compound autofluorescence, 340/450 nm, Alexa 350 dye-equivalents; stronger effect = higher value; max dye-equivalent concentration, M; 59,000 compounds, 11% hits; in the data active = max dye-equivalent concentration above about 10 nM; inconclusive = mostly about 1.1 nM to 9.6 nM
HSD17B inh – HSD17B dehydrogenase inhibition; Q99714; recombinant HSD17B10, NADH fluorescence kinetic; Potency, µM (series often up to 57.1 µM), for inactives: at the top dose activity change, negative = inhibition, most hits filed as inhibitors; 75,000 compounds, 7.6% hits;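 also: the protocol describes HADH2 (HSD17B10) and not the HSD17B4 of the title; potency is read from the fitted curve at half-maximal effect; % is scaled to controls: 0 for no effect and ±100 for the full control effect; nearly all actives have a fitted effect of over 70% in size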
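20 nM HADH2, pH 9.0 Tris/Tween; cpd preinc 15 min RT; start w/ 1 mM NAD+ + 90 uM b-hydroxybutyryl-CoA; kinetic fluor ex360/em450 q30s x 4 min; delta last-first.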
HADH2 inhib – blocks human hydroxyacyl-CoA dehydrogenase type II | 73,000 compounds, 3.4% hits | Q99714 | Potency, µM (top dose mostly 57.1 µM), inactives show at the highest dose activity change, negative = inhibition, most hits filed as inhibitors | recombinant HADH2, NADH fluorescence, beta-hydroxybutyryl-CoA; also: potency is read from the fitted curve at half-maximal effect; % is scaled to controls: 0 for no effect and ±100 for the full control effect; nearly all actives have a fitted effect of over 60% in size
Target sequence (Q99714 whole entry, looked up, one chain of several): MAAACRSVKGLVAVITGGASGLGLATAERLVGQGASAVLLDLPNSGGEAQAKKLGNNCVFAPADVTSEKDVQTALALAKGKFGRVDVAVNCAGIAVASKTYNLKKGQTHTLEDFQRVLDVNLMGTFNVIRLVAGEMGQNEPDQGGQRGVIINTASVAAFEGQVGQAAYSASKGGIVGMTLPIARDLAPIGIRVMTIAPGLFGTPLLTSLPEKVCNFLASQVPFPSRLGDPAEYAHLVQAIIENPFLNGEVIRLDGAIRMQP
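His-tagged recombinant enzyme from E. coli, 20 nM, preincubated 15 min RT with compound; reaction started with 1 mM NAD+ and 90 uM beta-hydroxybutyryl-CoA in 100 mM Tris-HCl pH 9.0. NADH fluorescence (ex 360/em 450) read over 4 min; last-minus-first difference.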
CRE Fsk mod – CRE-bla signaling modulation under forskolin stimulation; CHO CRE-bla reporter (cAMP response element driving beta-lactamase), forskolin EC10, beta-lactamase ratio; Potency, µM (titrated, usually from 38.2 µM), without a hit: at the highest dose activity change, negative = inhibition, hits mostly activators; 71,000 compounds, 2.5% hits; active = well fitted activation curve with a large enough effect in the signal ratio, with a control signal flat, not every such curve was filed as active; inconclusive = small, poorly fitted or top-dose-only effect, or effect the other way, or a change in a side signal; the % refers to the signal ratio; also: potency is read from the fitted curve at half-maximal effect; % of control where 0% means no effect
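AC50 values, positive or negative, reflect shifts in EC10 NKH 477-induced CRE-bla reporter activity in CHO cells. Incubation lasted 3 h at 37 °C before CCF4 substrate (2 h, room temperature) and ratiometric 460/530 nm reading.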
4MU fluor – compounds fluorescent in 4-MU spectral region | 59,000 compounds, 11% hits | max dye-equivalent concentration, M | AID 589 | compound autofluorescence, 340/450 nm, 4-MU equivalents; stronger effect = higher value; in the data active = max dye-equivalent concentration above about 10 nM; inconclusive = mostly about 1.1 nM to 9.6 nM
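Compounds in 100 mM Tris, pH 8.0, incubated 15 min at room temperature, then fluorescence read at 340 nm excitation/450 nm emission. Signal converted to 4-MU dye-equivalent concentration using an on-plate six-point 4-MU standard curve.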
AID923 – qHTS Assay for Allosteric/Competitive Inhibitors of Caspase-1: Spectroscopic Profiling in AFC Spectral Region | compound fluorescence, AFC spectral region (405/520 nm) | Potency, µM (top dose mostly 57.5 µM), inactives show at the top dose fluorescence increase, usual class: activators | 75,000 compounds, 1.1% hits; also: potency is read from the fitted curve at half-maximal effect; 0% is about no effect
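Baseline compound fluorescence (AFC region, 405 nm ex/520 nm em) taken from the intercept of kinetic reads with 50 nM caspase-1 and 5 uM Ac-WEHD-AFC; normalized to an on-plate AFC standard curve; compounds titrated up to 57 uM.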
Numbers without * were called inactive; i = inactive; ? = inconclusive; · = no result shown; [ ] = remark or other dose. Unless noted, calls follow the shape of the dose curve; as a rule, active = well fitted curve in the direction sought with a large enough effect; inconclusive = small, poorly fitted or top-dose-only effect, or another doubt; inactive = no such curve, though single readings can be large; an effect the other way counts as inactive or inconclusive.

SMILES	A350 fluor	HSD17B inh	HADH2 inhib	CRE Fsk mod	4MU fluor	AID923
COc1ccc(-c2nc(-c3ccc(Br)cc3)no2)c(OC)c1	i	-15%	5%	-21%	i	-3%
CN(C)c1ccc(C(=O)Nc2nc3c(s2)CCCC3)cc1	·	?	25µM*	-7%	·	1%
CC(NC(=O)c1cc(-c2ccc(O)cc2)on1)c1ccccc1 (configuration not stated)	·	0%	-19%	?	·	-1%
COc1ccc(CNc2ccnc(-c3cccc(C#N)c3)n2)c(OC)c1	i	-11%	-17%	?	i	5%
C/C(=N/NS(=O)(=O)c1ccc(C)cc1)P(=O)(O)O	i	-4%[11.4 µM]	-9%[11.4 µM]	-4%[7.6 µM]	i	0%[11.5 µM]
C1CCCN(CCCCN2CCCCCC2)CC1	2.2e-08M*	·	·	·	1.8e-08M*	·
O=c1cnc2cnc(Oc3cccc(Cl)c3)nc2n1Cc1ccc(F)cc1	i	-6%	-5%	-3%	i	3%
O=C(c1cnccn1)N1CCC2(CC1)CN(c1ncccn1)C2	i	32µM*	-27%	-3%	i	0%
CCCCN1CC(O)=C(c2nc3ccccc3[nH]2)C1=N	1.6e-07M*	-10%	-1%	?	1.6e-07M*	18%
CN(C(=O)c1ccncc1)c1nnc(-c2ccccn2)s1	?	i	i	14%	i	0%
CCOc1cc(NC(=O)c2ccco2)c(OCC)cc1NC(=O)CCc1ccc(OC)cc1	1e-07M*	-18%	65%	-2%	8.7e-08M*	-1%
O=C1NC(=S)SC1=C1CCCCCC1	?	?	25µM*	24%	i	-2%
Cc1ccccc1Cn1c(-c2cncs2)nc2ccccc21	i	-16%	2%	?	i	-1%
Cc1ccccc1-c1cncnc1Nc1ccc(F)cc1	i	-5%	-25%	-5%	i	-2%
O=C(c1cnccn1)N1CCC2(CCCN(c3ncccn3)C2)CC1	i	?	-1%	2%	i	1%
COc1ccc(-c2oc3ccccc3c(=O)c2O)cc1	·	3.2µM*	·	·	·	1%
COc1cccc(Nc2ncc3nc(-c4cn(C)c5ccccc45)c(=O)n(CCC#N)c3n2)c1	i	0%	-8%	?	i	6%
Cc1noc(NS(=O)(=O)c2ccc(N3Cc4ccccc4C3=O)cc2)c1C	i	4%	-3%	13µM*	i	-4%
COc1ccc(OC)c2c(C)cc(N3CCN(C(=O)c4ccc(F)cc4)CC3)nc12	3.4e-08M*	25µM*	-15%	5%	4e-08M*	-1%
CCCCCNCCCCC	·	3%	1%	-2%	·	3%
CCn1c2ccccc2c2cc(N)ccc21	3.1e-07M*	?	35%	-25%	2.4e-07M*	1%
CCOC(=O)N1CCN(C(=O)CSc2nc3c([nH]c4ccccc43)c(=O)n2C)CC1	·	-26%	-2%	-5%	·	4%
NS(=O)(=O)c1ccc(CCNc2nc(CN3CCOCC3)nc3sc4c(c23)CCC4)cc1	1.5e-08M*	?	-2%	24%	1e-08M*	1%
O=C(CSc1nnc(-c2ccc(Cl)cc2)n1Cc1ccco1)Nc1ccc2c(c1)OCCO2	i	20µM*	-3%	?	i	2%
Cc1cccc(OCc2nc(C#N)c(NCCN(C)C)o2)c1	·	15%	9%	1%	·	0%
SMILES	A350 fluor	HSD17B inh	HADH2 inhib	CRE Fsk mod	4MU fluor	AID923
CC(=O)OCC1OC(C#CCC2CCCCC2)C=CC1OC(C)=O (configuration not stated)	·	-7%[11.4 µM]	-21%[11.4 µM]	·	·	-3%[11.5 µM]
O=C(COc1ccccc1)N1CCN(c2ncnc3c2cnn3-c2ccccc2)CC1	i	-3%	-4%	1%	i	-1%
COc1cc(C(=O)N(CCc2ccccc2)C2CC3CCC(C2)N3C)cc(OC)c1OC (configuration not stated)	i	7%	14%	-7%	i	-1%
COc1ccc(C(O)c2nc3ccccc3s2)cc1 (configuration not stated)	i	4%	-3%	4%	i	0%
Nc1ccccc1[N+](=O)[O-]	·	-1%	-5%	-12%	·	-5%
CCN(CCCCOC(=O)c1ccc(OC)c(OC)c1)[C@@H](C)Cc1ccc(OC)cc1	i	2%[25.6 µM]	20%[25.6 µM]	-5%[17.1 µM]	i	-3%[25.7 µM]
COc1ccccc1-c1cc(C(=O)N2CCc3ccccc3C2)no1	·	-14%	-14%	?	·	-2%
COc1ccc(C(=O)N2CCC3(CC2)CCN(c2ncccn2)CC3)cc1	i	-8%	0%	-6%	i	1%
COCCNC(=O)c1ccc(-n2c(=O)c(=O)[nH]c3ccccc32)cc1	·	1%	-7%	·	·	-1%
N#Cc1ccc(CN2CCC3(CCNCC3)CC2)cc1	i	-3%	1%	1%	i	-1%
CC(=O)Nc1ccc2oc(-c3ccccc3Br)nc2c1	?	13µM*	-3%	9%	?	0%
COc1ccc(C(=O)N2CCC3(CC2)CN(c2ccccn2)C3)cc1	i	32µM*	3%	-10%	i	-1%
O=C(Nc1ncccc1Cl)c1cccc(F)c1	1.4e-08M*	·	·	·	1.1e-08M*	·
CC(Oc1ccc2oc(-c3ccccc3)c(C(=O)O)c2c1)C(=O)O (configuration not stated)	·	25µM*	?	-4%	·	3%
Nc1nc(N2CCOCC2)nc(N(c2ccccc2)c2ccccc2)n1	·	0%	1%	1%	·	-4%
